The assay relates to Leishmania donovani. The experiment in a line: Leishmania intramacrophage assay. Type of assay: functional, organism-based. Details: scale not given: in the data most compounds retested in dose-response had high values.

Out of some 69,000 compounds screened, about 1,000 (1.4%) showed an effect of 50% or more. Only a selection was taken, and strong results are over-represented in it overall.

Take `CC(C)CS(=O)(=O)Nc1ccc2c(c1)OCC(C)(C)C(=O)N2C`: the “Percent Effect” value (30.3 µM, […]) is on record as -17.18%. Turning to `CSc1ccc(CNC(=O)C2CC(=O)N(C(C)(C)C)C2)cc1` (stereo unspecified), the “Percent Effect” value (30.3 µM, […]) turned out to be 55.18%. Regarding `CCN1CC(C(=O)NCc2cccc(SC)c2)CC1=O` (stereo unspecified), the “Percent Effect” value (30.3 µM, […]) is -29.4%. Take `CN(C)S(=O)(=O)c1ccc(CNC(=O)C2CC(=O)N(C(C)(C)C)C2)cc1` (stereo unspecified): the “Percent Effect” value (30.3 µM, […]) is 21.08%. Consider `O=c1[nH]c(-c2ccc(Cl)cc2)nc2c1CCNC2`, for which the “Percent Effect” value (30.3 µM, […]) worked out at 20.84%.

`O=c1[nH]c(-c2ccc(F)cc2)nc2c1CCNC2`: the “Percent Effect” value (30.3 µM, […]) is 23.84%. Same read-out and setting: the value for `O=c1[nH]c(-c2ccc(F)c(F)c2)nc2c1CCNC2` was 51.76%; that for `Cc1nc(CN2C[C@@H]3CCCO[C@@H]3[C@H](NC(=O)CC3CC3)C2)cs1.O=C(O)C(F)(F)F` was 13.13%. For the molecule `CC(=O)NCC(=O)N1CCC2(COCc3c(C)nc(N(C)C)nc32)C1` (stereo unspecified), the “Percent Effect” value (30.3 µM, […]) came to 0.3657%. On to `Cc1ccoc1C(=O)N1CC[C@H]2C[C@H](c3nnc(C4CC4)o3)O[C@@H]2C1`, for which, under “30.3 µM, […]”, the “Percent Effect” value stood at 7.701%.

On to `Cc1cc(C(=O)Cn2cnnc2[S+](C)[O-])cc(C)c1F` (stereo unspecified), for which the “Percent Effect” value (30.3 µM, […]) was found to be 9.03%. For the molecule `CCCc1nn(C2CCN(C3CC3)C2=O)c(=O)o1` (stereo unspecified), where the note is “30.3 µM, […]”, the “Percent Effect” value was -13.56%. With `CCCc1nn(C2CCN(C(C)C)C2=O)c(=O)o1` (stereo unspecified), the “Percent Effect” value (30.3 µM, […]) is 51.41%.

Take `CCCc1nn(C2CCCN(C(C)C)C2=O)c(=O)o1` (stereo unspecified): the “Percent Effect” value (30.3 µM, […]) is -18.62%. As for `CN1C(=O)C2(CCN(C(=O)c3ccccc3)CC2)c2cc(F)ccc21.Cl`, the “Percent Effect” value (30.3 µM, […]) is reported as 50.2%. As for `CC(=O)N1CCC2(CC1)C(=O)N(C)c1ccc(F)cc12`, the “Percent Effect” value (30.3 µM, […]) is 29.57%. The same measure, in the same setting: under `CC(Oc1ccc(F)c(F)c1)C(=O)N(CC(N)=O)C1CCCC1` (stereo unspecified) stands -10.08%. Consider `CCc1nccn1C1CCCN(C(=O)c2cc3nc(C)ccc3o2)C1` (stereo unspecified), for which the “Percent Effect” value (30 µM, 30.03 µM) was determined as 3.953%. As for `Cc1nn(C)c2cn(C(C)C(=O)NCc3cccc(F)c3)nc12` (stereo unspecified), for the setting “30.3 µM, […]”, the “Percent Effect” value is reported as -38.24%. Take `Cc1nn(C)c2c(NCc3ccccn3)ncnc12`: the “Percent Effect” value (30.3 µM, […]) stood at 50.68%. Consider `CCc1nc(NCc2ccccn2)c2c(n1)c(C)nn2C`, for which the “Percent Effect” value (30.3 µM, […]) is recorded as -38.07%. As to `COc1ccccc1CNC(=O)C(C)n1cc2c(n1)c(C)nn2C` (stereo unspecified), the “Percent Effect” value (30.3 µM, […]) is reported as 52.43%.

As to `Cc1nn(C)c2cn(C(C)C(=O)NCc3ccccn3)nc12` (stereo unspecified), where the note is “30.3 µM, […]”, the “Percent Effect” value amounted to 50.14%.

As for `COc1ccccc1CNC(=O)Cn1ncc2c1c(C)nn2C`, the “Percent Effect” value (30 µM, 30.03 µM) was 13.53%. For `Cc1nn(C)c2cn(C(C)C(=O)NCc3ccc(F)cc3)nc12` (stereo unspecified), under “30.3 µM, […]”, the “Percent Effect” value came to 25.73%. `Cc1nc(NCc2ccccn2)c2c(n1)c(C)nn2C`: the “Percent Effect” value (30.3 µM, […]) was found to be 42.28%. On to `Cc1nn(C)c2cn(C(C)C(=O)NCc3cccnc3)nc12` (stereo unspecified), for which the “Percent Effect” value (30 µM, 30.03 µM) worked out at 8.191%. As to `COc1ccccc1CNC(=O)C(C)N1CC(n2cc(C)cn2)C1` (stereo unspecified), the “Percent Effect” value (30.3 µM, […]) is on record as 25.52%. In the case of `Cc1nn(C)c2cn(C(C)C(=O)NCc3ccncc3)nc12` (stereo unspecified), the “Percent Effect” value (30.3 µM, […]) came to 59.59%.

In the case of `CCn1nccc1CNC(=O)C(C)n1cc2c(n1)c(C)nn2C` (stereo unspecified), where the note is “30 µM, 30.03 µM”, the “Percent Effect” value is recorded as -8.273%. Take `Cc1nc(NCc2ccc(F)cc2)cc(C(=O)N2CCOCC2)n1`: the “Percent Effect” value (30.3 µM, […]) was determined as 32.39%. The same measure, in the same setting: under `Cc1ccc(CN2CCCC3(CCCCN3S(C)(=O)=O)C2)s1.O=C(O)C(F)(F)F` (stereo unspecified) stands 8.751%. Regarding `Cn1cnnc1C1CCCN(C(=O)NCCCn2cccn2)C1` (stereo unspecified), the “Percent Effect” value (30 µM) is on record as 24.48%. In the case of `Cn1cnnc1SCc1cc2c(cc1Br)OCO2`, the “Percent Effect” value (30.3 µM, […]) was -1.981%. For the molecule `CN(C(=O)c1cccc(OCC(F)F)n1)c1ccc2c(c1)CCO2`, for the setting “30.3 µM, […]”, the “Percent Effect” value stood at 24.43%. For `O=C(C1SCCc2sccc21)N1CCN(CCO)CC1` (stereo unspecified), the “Percent Effect” value (30 µM, 30.03 µM) is -7.988%.

Regarding `Cc1cc(N(C)C)nc(C2(C)CCCN2C(=O)c2ccn(C)n2)n1` (stereo unspecified), the “Percent Effect” value (30.3 µM, […]) is 1.341%. On the same count and under the same terms, the value for `COc1ccc(OCCN(C)S(=O)(=O)N2CCOCC2)cc1` was 11%; that for `CC(C)NC(=O)c1ccc2nnc(C3CN(C)CCN3C)n2c1.O=C(O)C(F)(F)F.O=C(O)C(F)(F)F` (stereo unspecified) was -3.873%.

`COc1c(CNCc2ccccc2Cn2ccnc2)c(C)nn1C`: the “Percent Effect” value (30 µM) stood at 42.31%. As for `COc1c(CNCc2cccc(Cn3ccnc3)c2)c(C)nn1C`, the “Percent Effect” value (30 µM, 30.03 µM) was 57.06%. On to `COc1c(CNCc2cccc(C(=O)N(C)C)c2)c(C)nn1C`, for which the “Percent Effect” value (30 µM) is 37.17%. Regarding `COc1c(CNCc2ccc(C(=O)N(C)C)cc2)c(C)nn1C.Cl`, the “Percent Effect” value (30 µM, 30.03 µM) was 56.22%. For the molecule `COc1c(CNCc2ccc(C(=O)N(C)C(C)C)cc2)c(C)nn1C`, the “Percent Effect” value (30 µM) is 21.5%. On the same count and under the same terms, under `COc1c(CNCc2cccc(Cn3ccnc3C)c2)c(C)nn1C.Cl` stands 52.6%. Same read-out and setting: under `COc1c(CNCc2cccc(Cn3cccn3)c2)c(C)nn1C` stands 41.23%; under `COc1c(CNCc2ccc(Cn3ccnc3)cc2)c(C)nn1C`, 38.9%. `COc1c(CNCc2cccc(CN(C)C)c2)c(C)nn1C.Cl`: the “Percent Effect” value (30 µM, 30.03 µM) is 41.69%. Take `O=C(CN1CCCC(c2ccc(C(=O)O)cc2)C1)NC1CC1` (stereo unspecified): the “Percent Effect” value (30 µM, 30.03 µM) was 23.13%. As for `Cc1ccc2cc(C(=O)N3CCCC3Cn3cccn3)[nH]c2c1` (stereo unspecified), the “Percent Effect” value (30.3 µM, […]) worked out at 22.94%.

As for `Cc1cnn(CCNCc2ccc(OCc3cccnc3)cc2)c1`, the “Percent Effect” value (30 µM) was 27.42%.
